According to PubChem BioAssay AID1159554 (Broad Institute, 2015):
In all, about 94,000 compounds went through this assay and about 2,100 (2.2%) were called active. Rule as the data show it: active = activity change below about -80%; inconclusive = no clear call, values can overlap the other calls; inactive = above that. The list comes from a sample in which actives are over-represented; it also holds similar structures and randomly drawn compounds.

assay: Dd2 malaria parasite growth inhibition – SYBR Green fluorescence, single dose replicates, primary screen (AID 1159554); details: P. falciparum Dd2 growth, 72 h, at 10 µM, hits give low values

Activity change, inactive:
COc1ccc(S(=O)(=O)N2CCCCN3[C@H](C2)[C@H](c2ccc(C#CCC(C)C)cc2)[C@@H]3CO)cc1 2.68%
C[C@@H]1CCCCO[C@@H](CN(C)C(=O)Nc2ccc(F)cc2)[C@H](C)CN([C@H](C)CO)C(=O)c2cc(NC(=O)Nc3cccc4ccccc34)ccc2O1 -24.3%
O=C(C1CCCC1)N1[C@H](CO)[C@@H](c2ccccc2)C12CN(CCC(F)(F)F)C2 -46.4%
CCCNC(=O)N1CC2(CN(C(=O)C3CCCCC3)C2)c2c([nH]c3cc(OC)ccc23)[C@@H]1CO -5.82%
CC(C)NC(=O)N(C)C[C@H]1OCCCC[C@@H](C)Oc2ccc(NC(=O)C3CCCCC3)cc2C(=O)N([C@H](C)CO)C[C@H]1C -37.9%
CCCNC(=O)N1CCC2(CC1)CN(Cc1ccccc1)[C@H](CO)c1[nH]c3cc(OC)ccc3c12 -59.4%
C[C@H]1CCCCO[C@@H](CN(C)C(=O)Nc2cccc3ccccc23)[C@@H](C)CN([C@@H](C)CO)C(=O)c2cc(NS(=O)(=O)c3ccc(Cl)cc3)ccc2O1 -44.1%
C[C@H](O)C#Cc1cnc2c(c1)C(=O)N([C@H](C)CO)C[C@H](C)[C@H](CN(C)C(=O)c1ccc(F)cc1)O2 8.85%
COc1cccc(CN(C)C[C@H]2OCc3ccccc3-c3c(n(C)c4ccccc34)C(=O)N([C@@H](C)CO)C[C@@H]2C)c1 -62%
C[C@H](CO)N1C[C@H](C)[C@@H](CN(C)Cc2ccc(C(F)(F)F)cc2)OCc2ccccc2-c2c(n(C)c3ccccc23)C1=O -13.7%
C[C@@H]1CN([C@H](C)CO)S(=O)(=O)c2ccc(C#CC3CC3)cc2O[C@H]1CN(C)Cc1ccccc1F -16.8%
CO[C@@H]1CN(C)C(=O)c2cc(NC(=O)NC3CCCC3)ccc2OC[C@H](C)NC[C@H]1C 14.4%
COc1ccc2c3c(n(C)c2c1)[C@@H](CO)N(C(C)=O)CC31CCN(Cc2nccs2)CC1 -11.3%
COc1cccc(S(=O)(=O)Nc2ccc3c(c2)[C@H]2C[C@H](CC(=O)O)O[C@H](CO)[C@H]2O3)c1 19%
CCCNC(=O)Nc1ccc2c(c1)C(=O)N(C)C[C@@H](OC)[C@@H](C)CN(Cc1ccccn1)[C@@H](C)CO2 -2.2%
O=C(NC1CCC1)[C@H]1[C@H](CO)[C@H]2Cn3c(ccc(-c4ccccc4)c3=O)[C@@H]1N2Cc1cocn1 10.7%
Cn1cnc(S(=O)(=O)NC[C@@H]2CC[C@@H]3[C@@H](CN3Cc3nccs3)O2)c1 28.5%
C[C@@H]1CCCCO[C@@H](CN(C)S(=O)(=O)c2cn(C)cn2)[C@@H](C)CN([C@@H](C)CO)C(=O)c2cc(NC(=O)Nc3ccc(C(F)(F)F)cc3)ccc2O1 -75.5%
O=C(c1cccnc1)N1CC(=O)N2[C@H](CO)[C@H](c3ccc(-c4cccnc4)cc3)[C@@H]2C1 25.3%
O=C(Cc1cccnc1)N1CC(=O)N2[C@H](CO)[C@H](c3ccc(C#CC4CCCC4)cc3)[C@@H]2C1 -26.7%
O=C(C1CCCC1)N1CC(=O)N2[C@@H](CO)[C@@H](c3ccc(-c4cccnc4)cc3)[C@@H]2C1 -20.4%
O=C(c1ccccc1F)N1CC(=O)N2[C@H](CO)[C@@H](c3ccc(-c4cccnc4)cc3)[C@H]2C1 21.6%
O=C(Cc1cccnc1)N1CC(=O)N2[C@@H](CO)[C@H](c3ccc(C#CC4CC4)cc3)[C@@H]2C1 -6.96%
O=C(c1ccccc1F)N1CC(=O)N2[C@H](C1)[C@H](c1ccc(-c3ccc(F)cc3)cc1)[C@@H]2CO -63.7%
CN1CCN(C(=O)C[C@H]2CC[C@H]3[C@@H](COc4ccc(NC(=O)C5CCC5)cc4C(=O)N3C)O2)CC1 -19.8%
CC(C)CC#Cc1ccc2c(c1)O[C@@H](CN(C)C(=O)c1ccccc1F)[C@H](C)CN([C@H](C)CO)S2(=O)=O -71.3%
OC[C@H]1[C@@H](c2ccc(/C=C/c3ccccc3)cc2)[C@H]2CN(Cc3cccnc3)CCCCN21 -61.1%
C[C@@H]1CCCCO[C@@H](CN(C)S(=O)(=O)c2cn(C)cn2)[C@H](C)CN([C@@H](C)CO)C(=O)c2cc(NC(=O)Nc3ccccc3)ccc2O1 -13.9%
C[C@@H]1CN([C@@H](C)CO)C(=O)Cc2cc(NC(=O)CCCN(C)C)ccc2O[C@@H]1CN(C)Cc1ccc(-c2ccccc2)cc1 -71.2%
C[C@@H]1CN([C@H](C)CO)C(=O)c2cc(-c3ccccc3)cnc2O[C@H]1CN(C)C(=O)NC1CCCC1 -13%
CO[C@H]1CN(C)C(=O)c2cc(NC(=O)c3cnccn3)ccc2OC[C@H](C)N(C(=O)C2CC2)C[C@H]1C -22.3%
CO[C@@H]1CN(C)C(=O)c2ccc(NS(C)(=O)=O)cc2OC[C@@H](C)N(C(=O)CC2CC2)C[C@@H]1C 16.2%
C[C@H](CO)N1C[C@H](C)[C@H](CN(C)CC2CCCCC2)Oc2ccc(NC(=O)CCCCCC(=O)Nc3ccccc3N)cc2CC1=O -32.3%
C[C@H](CO)N1C[C@H](C)[C@H](CN(C)Cc2ccc(Cl)c(Cl)c2)OCCCC[C@H](C)Oc2ccc(NC(=O)NC3CCCCC3)cc2C1=O -14.4%

Activity change, active:
C[C@H]1CN([C@@H](C)CO)C(=O)c2ccccc2-c2ccccc2CO[C@@H]1CN(C)S(=O)(=O)c1ccc(C(F)(F)F)cc1 -83.7%
C[C@@H]1CN([C@@H](C)CO)C(=O)c2cc(NC(=O)CCCN(C)C)ccc2O[C@@H](C)CCCCO[C@H]1CN(C)C(=O)Nc1cccc2ccccc12 -85.2%
O=C(C1CCCC1)N1CC(=O)N2[C@H](C1)[C@@H](c1ccc(-c3cccnc3)cc1)[C@@H]2CO -88.2%
O=C(c1ccccc1F)N1CC(=O)N2[C@H](CO)[C@H](c3ccc(-c4cccnc4)cc3)[C@H]2C1 -85.7%
CN(C)CC#Cc1ccc([C@@H]2[C@H](CO)N3C(=O)CN(C(=O)Cc4cccnc4)C[C@@H]23)cc1 -85.1%
